High-throughput results: PubChem BioAssay, National Center for Advancing Translational Sciences (NCATS)
A selection: hits, their analogues and other compounds. The true share with any hit is near 2.6%.
TGFb SMAD3 inh: blocks TGF-b signaling. HepG2 CAGA-GFP TGF-b/SMAD3 reporter, GFP fluorescence, 18 h; TGF-beta stimulated, 500 pg/mL final. Potency, µM (highest dose often 46.1 µM), for inactives: at the top dose activity, negative = inhibition, usual class: inhibitors. 410,000 tested, 1.2% active. AID 588855; also: potency is read from the fitted curve at half-maximal effect; % is scaled to controls: 0 for no effect and ±100 for the full control effect; nearly all actives have a fitted effect of over 65% in size
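Cell-based qHTS in HEPG2 carrying a CAGA-GFP Smad reporter; compounds added before 500 pg/mL final TGF-beta, 18 h incubation at 37 degrees C, GFP fluorescence quantified per cell by imaging cytometry.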
Giardia kill: kills Giardia lamblia; AID 540267; 340,000 tested, 0.15% active; Giardia lamblia trophozoite viability; activity change, % at 7.66 µM, hits read low; in the data active = activity change below about -80%; inconclusive = between about -30% and that limit;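 also: parasites exposed to compound for two days anaerobically before the ATP read; % is scaled to controls: 0 for no effect and ±100 for the full control effect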
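Anaerobic 48 hrs incubation at 37 deg C of 100 trophozoites/well with test compounds; ATPLite 1-Step luminescence, 15-30 min RT, reports cellular ATP as viability.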
ATXN2 expr inh: reduces ATXN2 reporter expression in HEK-293 cells; Potency, µM (doses to about 57 µM), for the others: top-dose activity change, negative = inhibition, usual class: inhibitors; 360,000 tested, 0.72% active; HEK-293 ATXN2-luciferase reporter, luminescence, 24 h; also: potency is read from the fitted curve at half-maximal effect; % is scaled to controls: 0 for no effect and ±100 for the full control effect; nearly all actives have a fitted effect of over 55% in size
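qHTS (up to 57 uM final) was run with 24 h compound exposure of reporter cells at 37 °C. Each well was multiplexed: SteadyGlo luminescence measured ATXN2-luciferase expression after a fluorogenic Gly-Phe-AFC viability readout (25 uM final).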
HepG2 viability: HepG2 cytotoxicity, counter-screen for TGF-b inhibitors. HepG2 CAGA-GFP viability, ATP luminescence, 18 h. Potency, µM (top dose mostly 46.1 µM), for the others: at the top dose activity change, negative = cytotoxicity, usual class: cytotoxic. 410,000 tested, 0.76% active; also: potency is read from the fitted curve at half-maximal effect
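HepG2 CAGA-GFP cells (1000/well, DMEM with 1% FBS) received compound, then TGF-beta at 500 pg/mL final, and were incubated 18 hours at 37 degrees C. Viability was read by CellTiter-Glo luminescence. Media-only wells were set as complete cell-killing and DMSO as no toxicity.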
uPA generation: cell surface uPA generation inhibition | cell surface uPA generation assay, qHTS | Potency, µM (titrated, usually from 38.3 µM), without a hit: at the top dose activity change, negative = inhibition, most hits filed as inhibitors | 330,000 tested, 0.31% active; active = well fitted inhibition curve with a large enough effect; inconclusive = small, poorly fitted or top-dose-only effect; inactive = no such curve, though single readings can be large or run the other way; tested in mouse RAW 264.7 cells; also: potency is read from the fitted curve at half-maximal effect; % is scaled to controls: 0 for no effect and ±100 for the full control effect; nearly all actives have a fitted effect of over 55% in size
S2 tox: reduces viability in counter-screen for ATXN expression inhibitors | 400,000 tested, 0.49% active | S2 cells (HEK-293 line with an ATXN2-luciferase reporter) viability, CellTiter-Fluor protease fluorescence, 24 h | Potency, µM (highest dose often 56.7 µM), most hits filed as cytotoxic; also: potency is read from the fitted curve at half-maximal effect; nearly all actives have a fitted effect of over 40% in size
An asterisk follows results filed as active; i = inactive; ? = inconclusive; / = not tested or not shown; ! = repeats disagree. Unless noted, calls follow the shape of the dose curve; as a rule, active = well fitted curve in the direction sought with a large enough effect; inconclusive = small, poorly fitted or top-dose-only effect, or another doubt; inactive = no such curve, though single readings can be large; an effect the other way counts as inactive or inconclusive.

SMILES	TGFb SMAD3 inh	Giardia kill	ATXN2 expr inh	HepG2 viability	uPA generation	S2 tox
O=S(=O)(NCCc1cn(S(=O)(=O)c2ccccc2)c2ccccc12)c1ccccc1	-4%	7	/	4%	/	/
C/C(=N\NC(=O)C(C)Oc1ccc([N+](=O)[O-])cc1)c1ccccn1 (stereo not given)	?	-10	?	-26%	/	7.1µM*
Cc1ncc2c(c1CNC(=O)c1cncs1)CCN(C(=O)c1csc(-c3cccs3)n1)C2	/	/	/	/	/	i
COc1cc(OC)c(OC)cc1/C=C1/Cc2ccccc2C1=O	29%	0	/	10%	-5%	i
CCc1ccc(C(=O)c2cn(Cc3ccc(F)cc3)c3cc(OC)c(OC)cc3c2=O)cc1	?	/	?	-13%	/	14µM*
O=S(=O)(CCSc1nc2ccccc2o1)c1nc2ccccc2s1	?	4	28µM*	-102%	?	/
CC1CC=CC2C1C(=O)N(Cc1ccccc1)C2c1ccc(F)c(-c2ccc(N(C)C)cc2)c1 (stereo not given)	-5%	-15	/	-3%	/	/
Cc1ccc(-n2c(SCC(=O)Nc3cccc(Cl)c3)nc3n[nH]c(C)c3c2=N)cc1	1.8µM*	/	/	13µM*	/	/
Cc1cccc(Cn2cnc3c(cnn3C(C)(C)C)c2=O)c1F	-2%	/	/	-22%	/	/
Cc1cnc(-n2ncc(C(=O)NCCc3ccccn3)c2C)nc1-c1ccc(F)cc1	/	/	/	/	/	i
COc1ccc(CNCCC(c2ccc(OC)cc2)c2ccccc2OC)cc1 (stereo not given)	?	13	-37%	11µM*	0%	?
CC(C)=NOc1cc(NC(=O)CCl)cc([N+](=O)[O-])c1	6.3µM*	8	?	-79%	-15%	25µM*
CNc1cncc(-c2cc(OC)ccc2OC)n1	-2%	/	4%	-33%	/	i
CCCCCCCC[n+]1cccc(C(=O)N(CC)CC)c1	16%	-5	/	13%	-1%	i
O=C(/C=C/c1ccccc1)NC(=S)NNC(=O)c1cnccn1	-22%	19	14µM*	18%	0%	?
CCC[C@H]1COCCS(=O)(=O)N1Cc1ccc(F)cc1	29%	/	/	55%	/	/
CCc1ccccc1NC(=O)CN1CCN(C(=O)CNC(=O)c2ccc(-c3ccccc3)cc2)CC1	?	10	-38%	-25%	3.2µM*	i
Cc1c(C)c(C)c(/C=C/c2ccnc3ccccc23)c(C)c1C	-15%	/	/	-39%	/	/
NC(=O)CCCn1c(C(=O)c2ccc(Cl)cc2)c2ccc([N+](=O)[O-])cc2[n+]1[O-]	?	-87*	?	-33%	1.4µM*	18µM*
Oc1ccc(/C=C/c2nc(-c3ccccc3O)n(-c3ccccc3)n2)cc1	?	3	-28%	-100%	/	?
O=C(c1cn(C2CCCN(Cc3cccc(Oc4ccccc4)c3)C2)nn1)N1CCCC1 (stereo not given)	/	/	/	/	/	i
CCN1CCN(Cc2c(O)ccc3c(=O)c(Oc4ccccc4Cl)c(C(F)(F)F)oc23)CC1	-3%	/	0%	-49%	/	i
C[C@H]1C[C@H]2[C@@H]3CCC4=CC(=O)C=C[C@]4(C)[C@H]3C(=O)C[C@]2(C)[C@@]1(O)C(=O)CO	/	/	0%	/	/	i
CCn1c(-c2ccccc2F)nc2cc(NC(C)=O)cc(C(=O)N3CCCC3c3nccs3)c21 (stereo not given)	/	/	/	/	/	i
COc1cc(/C=C(\C#N)c2nc3ccc(C)cc3[nH]2)cc([N+](=O)[O-])c1O	?	6	37%	-3%	3%	18µM*
SMILES	TGFb SMAD3 inh	Giardia kill	ATXN2 expr inh	HepG2 viability	uPA generation	S2 tox
O=S(=O)(Nc1c(Br)cc(Br)c2cccnc12)C1CC1	0%	25	/	-26%	/	/
Cc1n[nH]c(C)c1S(=O)(=O)N(CC(=O)NCc1ccccc1Cl)c1ccc(C(C)C)cc1	?	/	?	-76%	/	32µM*
C=CCC[C@@H](Cc1ccc(F)cc1)C(=O)OC[C@H](Cc1c[nH]c2ccccc12)NC(=O)[C@@H](CC=C)CC(=O)N[C@H](CO)Cc1ccccc1	?	3	-18%	13µM*	-6%	?
OC(COc1ccccc1F)CN1CCC(Cc2ccccc2)CC1 (stereo not given)	-16%	6	-31%	-37%	13%	i
CCc1ccc(NC(=O)c2ccc(F)c(S(=O)(=O)NCC3COc4ccccc4O3)c2)cc1 (stereo not given)	11µM*	-8	?	-45%	?	?
Cc1c(CCO)c(=O)n2c([nH]c3ccccc32)c1C#N	-4%	-30	-18%	-13%	9%	i
CCOc1ccc(C(=O)CCN2CCCCCC2)cc1	?	-1	4%	11µM*	-6%	i
O=C(COc1ccccc1C(=O)Nc1ccccc1)Nc1ccccc1F	-2%	/	/	-1%	/	/
CCC/C(=C1/c2ccccc2C(=O)N1c1ccccc1)c1cnc(OC)nc1	13µM*	-24	-11%	-18%	-7%	i
O=C(CCl)N(Cc1ccccc1)c1ccccc1	13µM*	3	0%	13µM*	?	i
Cc1cccc2c(=O)cc(CSc3ccccc3NC(=O)c3cccc(Cl)c3)[nH]c12	-32%	/	-8%	-28%	/	32µM*
Cc1ccc(-c2c(C(=O)NCCc3ccc(Cl)cc3)oc(=O)c3ccccc23)cc1	11µM*	/	-38%	-2%	/	i
O=C(/C=C/c1ccccc1)NNC(=O)C1CC1	14µM*	9	8%	-102%	/	i
Cc1cc(Nc2ccccc2C(=O)O)ccc1Cl	/	/	/	/	/	i
COc1cccc(OCc2nc3ccccc3n2C)c1	/	/	/	-4%	/	/
